Test results published in PubChem BioAssay.
Inconclusive results are not listed. Activity calls are given as the source filed them. Unless noted, how the calls were made is not given here.

Columns and labels:
[1] = rapamycin-like changes in RPL19A-GFP expression – cell-based, S. cerevisiae, multiplex flow cytometry, primary screen (AID 1862; in the data active means percent of DMSO control GFP below about 86%;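 further: lower values mimic rapamycin by blocking the RPL19A rise seen in DMSO cells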); details: S. cerevisiae RPL19A-GFP strain, flow cytometry fluorescence, 3 h; at 10 µM; stronger effect = lower value
[2] = TOR pathway GLN3 branch reporter MEP2-GFP changes – S. cerevisiae, multiplex flow cytometry, primary screen (AID 1867;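 active means GFP response, as percent of the DMSO control, above the screen-wide mean plus 3 SD, about 139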;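 further: median GFP channel fluorescence of barcode-gated MEP2-GFP cells measured by flow cytometry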); details: S. cerevisiae MEP2-GFP strain, 3 h, at 10 µM, stronger effect = higher value
[3] = TOR pathway RTG branch CIT2 reporter changes – S. cerevisiae, GFP fusion, multiplex flow cytometry, primary screen (AID 1870;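 active means percent response above a set limit, the screen-wide mean plus 3 SD, cut at about 130% in these data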;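 further: barcoded CIT2-GFP strain pooled with four other GFP strains with rapamycin as positive control; median GFP fluorescence per well over plate mean of DMSO wells so 100% = DMSO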); details: S. cerevisiae CIT2-GFP expression, 3 h, at 10 µM, stronger effect = higher value
[4] = TOR pathway LAP4-GFP level changes – S. cerevisiae, multiplex flow cytometry, primary screen (AID 1873;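 active means GFP signal, as percent of the solvent control, above the screen mean plus 3 SD, about 149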); details: S. cerevisiae LAP4-GFP expression, 3 h, at 10 µM, stronger effect = higher value
[5] = yeast AGP1-GFP level changes, GLN3 branch – cell-based, multiplex flow cytometry, S. cerevisiae, primary screen (AID 1887;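 active means GFP signal above the screen-wide mean plus 3 SD, that is over about 124.5% of the solvent control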;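 further: AGP1-GFP fusion strain of S. cerevisiae within a five-strain barcoded multiplex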); details: 3 h, at 10 µM, stronger effect = higher value
[6] = reduced mouse 2C T cell binding to pMHC/ICAM-1 vesicles – MLPCN validation set, flow cytometry, LFA-1/ICAM-1 modulator project, pilot screen (AID 2523;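 active means response below a set limit, under 55% cells CD8-positive and vesicle-bound, and CD8 cells' 90th-percentile brightness under 279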;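 on vesicle binding response: mean PE anti-B7-1 fluorescence of CD8+ cells relative to row control; 100% = QL9-loaded vesicles with DMSO vehicle in the same plate row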); details: 2C mouse CD8+ T cells, at 7 µM, stronger effect = lower value; double positive events: measured here: CD8+/vesicle+ event percentage
[7] = target: Integrin beta-1 (Homo sapiens) + Integrin alpha-4 (Homo sapiens) (UniProt P13612+P05556); test: alpha4beta1 integrin LIBS antibody binding reduction – U937 cells, HUTS-21 mAb, flow cytometry, validation set, VLA-4 allosteric modulator project, pilot screen (AID 2674;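 active means inhibition above 50%, about 3 SD of the validation set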;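 further: antibody binding induced by the VLA-4 ligand LDV present at three times its Kd; 0% = LDV ligand with antibody and no compound and 100% = antibody without LDV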); details: HUTS-21 LIBS mAb binding, at 6.7 µM, stronger effect = higher value
Chain of Integrin beta-1 (Homo sapiens) + Integrin alpha-4 (Homo sapiens) (P05556 whole entry, looked up): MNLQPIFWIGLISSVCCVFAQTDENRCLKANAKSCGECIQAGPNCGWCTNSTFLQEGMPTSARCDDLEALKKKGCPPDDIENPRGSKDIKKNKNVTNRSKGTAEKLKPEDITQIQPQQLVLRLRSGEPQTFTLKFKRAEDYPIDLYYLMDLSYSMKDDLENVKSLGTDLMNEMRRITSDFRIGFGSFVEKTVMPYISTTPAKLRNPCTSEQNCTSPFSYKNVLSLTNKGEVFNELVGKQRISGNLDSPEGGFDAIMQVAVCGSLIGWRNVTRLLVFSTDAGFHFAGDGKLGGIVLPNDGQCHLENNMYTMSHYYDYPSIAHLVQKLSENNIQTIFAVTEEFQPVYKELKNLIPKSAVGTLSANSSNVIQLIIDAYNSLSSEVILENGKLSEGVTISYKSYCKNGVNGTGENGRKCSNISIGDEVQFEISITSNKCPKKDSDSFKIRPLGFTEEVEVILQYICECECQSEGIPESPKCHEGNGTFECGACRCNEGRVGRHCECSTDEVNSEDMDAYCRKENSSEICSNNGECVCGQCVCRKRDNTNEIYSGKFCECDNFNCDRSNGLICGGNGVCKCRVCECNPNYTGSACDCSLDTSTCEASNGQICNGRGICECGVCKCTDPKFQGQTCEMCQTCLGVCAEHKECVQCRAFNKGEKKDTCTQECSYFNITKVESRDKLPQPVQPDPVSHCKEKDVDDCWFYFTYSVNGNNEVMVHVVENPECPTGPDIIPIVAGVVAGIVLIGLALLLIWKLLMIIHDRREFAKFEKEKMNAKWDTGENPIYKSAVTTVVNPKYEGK
Chain of Integrin beta-1 (Homo sapiens) + Integrin alpha-4 (Homo sapiens) (P13612 whole entry, looked up): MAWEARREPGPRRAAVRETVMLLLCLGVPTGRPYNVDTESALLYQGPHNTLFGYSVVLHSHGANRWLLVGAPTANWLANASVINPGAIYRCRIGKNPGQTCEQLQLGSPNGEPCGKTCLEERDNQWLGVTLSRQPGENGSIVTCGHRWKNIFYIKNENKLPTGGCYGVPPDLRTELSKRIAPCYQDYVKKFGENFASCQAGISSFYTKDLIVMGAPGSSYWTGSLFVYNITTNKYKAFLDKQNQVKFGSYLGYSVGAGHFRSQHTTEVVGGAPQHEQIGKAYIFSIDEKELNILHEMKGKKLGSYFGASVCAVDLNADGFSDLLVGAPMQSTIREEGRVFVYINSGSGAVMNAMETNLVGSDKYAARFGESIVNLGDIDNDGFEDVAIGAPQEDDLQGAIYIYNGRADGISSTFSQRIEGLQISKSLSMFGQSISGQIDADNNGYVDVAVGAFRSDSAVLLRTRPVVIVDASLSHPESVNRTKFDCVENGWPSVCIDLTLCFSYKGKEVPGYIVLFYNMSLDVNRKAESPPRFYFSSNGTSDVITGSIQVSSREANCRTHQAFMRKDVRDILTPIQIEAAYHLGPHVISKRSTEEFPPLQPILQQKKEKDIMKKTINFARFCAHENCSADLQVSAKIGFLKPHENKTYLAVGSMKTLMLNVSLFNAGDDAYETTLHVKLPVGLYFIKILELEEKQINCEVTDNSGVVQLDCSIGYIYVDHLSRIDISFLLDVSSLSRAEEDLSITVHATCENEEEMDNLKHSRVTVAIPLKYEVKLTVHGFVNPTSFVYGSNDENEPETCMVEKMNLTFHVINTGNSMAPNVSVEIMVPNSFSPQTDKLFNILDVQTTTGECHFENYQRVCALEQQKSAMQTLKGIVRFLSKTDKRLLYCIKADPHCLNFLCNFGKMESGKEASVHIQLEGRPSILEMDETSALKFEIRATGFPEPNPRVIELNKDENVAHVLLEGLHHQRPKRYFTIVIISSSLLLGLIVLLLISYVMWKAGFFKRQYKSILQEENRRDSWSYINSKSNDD

[8] = calorie-restriction mimetic ROS inhibitors, yeast – validation compound set, pilot screen (AID 2706;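 active means superoxide response below 65% of plate, a cut near 3 SD across the whole screen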;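 further: yeast exposed to compound for one week at 30 degrees C before staining; 100% = mean of all compound wells on the same plate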); details: S. cerevisiae aging, superoxide DHE fluorescence; at 10 µM; stronger effect = lower value
[9] = target: Beta-adrenergic receptor kinase 1 (Homo sapiens) (UniProt P25098); test: GRK2 binders displacing RNA aptamer, biochemical, validation, human GRK2, bead flow cytometry (AID 488806;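 active means aptamer binding inhibition above 30%, about 3 SD of noise from non-fluorescent compounds; inactive means inhibition at or below 30%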); details: bead-bound GRK2, FAM-aptamer displacement, at 10 µM, stronger effect = higher value
[10] = target: Beta-2 adrenergic receptor (Homo sapiens) (UniProt P07550); test: agonist-induced loss of surface beta2AR – cell-based, FAP fluorogen, flow cytometry, validation set, pilot screen (AID 504459;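 active means percent response above 42, roughly 3 SD of non-fluorescent test compounds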;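 further: agonist-driven loss of surface beta2AR via internalization measured by FAP dye flow cytometry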); details: Am2.2-beta2AR cells, at 10 µM, stronger effect = higher value
[11] = target: AP-2 complex subunit beta (Homo sapiens) (UniProt P63010); test: beta-arrestin/AP2 interaction blockers – biochemical, validation set, GST-AP2 beads, flow cytometry, pilot screen (AID 504541;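 active means inhibition above 54%, about 3 SD of non-fluorescent compounds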;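 further: AP2 carries R879A mutation and is captured from E. coli lysate; bead-bound FITC arrestin peptide fluorescence measuring arrestin peptide binding to AP2; 0% = DMSO wells and 100% = excess unlabeled arrestin peptide control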); details: FITC arrestin peptide, at 10 µM, stronger effect = higher value
[12] = cytosolic pH regulators acting via V-ATPase – S. cerevisiae, pHLuorin, HTS validation (AID 504600; in the data active means response above about 15%;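 further: plate controls were DMSO for no effect and reference compound for full effect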); details: V-ATPase proton transport, at 10 µM, stronger effect = higher value
[13] = system: anti-desmoglein-3 scFv antibody binding to human DSG3; test: blockers of pathogenic pemphigus antibody–desmoglein-3 binding – biochemical, validation compound set, bead-based, flow cytometry, pilot screen (AID 588368;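 active means binding below the plate cutoff, the plate median minus 3 SD, with a reading above zero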;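 further: signal is the median channel fluorescence of bead-bound GFP antibody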); details: Protein G beads, DSG3-Fc, scFv-GFP binding, at 10 µM, stronger effect = lower value
[14] = system: Botulinum neurotoxin type F light chain protease (Clostridium botulinum); test: Clostridium botulinum type F light chain protease inhibitors, microsphere substrate cleavage, validation (AID 588459); details: multiplex microsphere protease substrate cleavage assay, flow cytometry; at 10 µM; stronger effect = higher value
[15] = target: Botulinum neurotoxin type A (Clostridium botulinum) (UniProt P0DPI0); test: BoNT/A light chain protease inhibitors, biochemical, multiplex microsphere flow cytometry, validation set (AID 588460); details: at 10 µM, stronger effect = higher value
Chain of Botulinum neurotoxin type A (Clostridium botulinum) (P0DPI0 whole entry, looked up): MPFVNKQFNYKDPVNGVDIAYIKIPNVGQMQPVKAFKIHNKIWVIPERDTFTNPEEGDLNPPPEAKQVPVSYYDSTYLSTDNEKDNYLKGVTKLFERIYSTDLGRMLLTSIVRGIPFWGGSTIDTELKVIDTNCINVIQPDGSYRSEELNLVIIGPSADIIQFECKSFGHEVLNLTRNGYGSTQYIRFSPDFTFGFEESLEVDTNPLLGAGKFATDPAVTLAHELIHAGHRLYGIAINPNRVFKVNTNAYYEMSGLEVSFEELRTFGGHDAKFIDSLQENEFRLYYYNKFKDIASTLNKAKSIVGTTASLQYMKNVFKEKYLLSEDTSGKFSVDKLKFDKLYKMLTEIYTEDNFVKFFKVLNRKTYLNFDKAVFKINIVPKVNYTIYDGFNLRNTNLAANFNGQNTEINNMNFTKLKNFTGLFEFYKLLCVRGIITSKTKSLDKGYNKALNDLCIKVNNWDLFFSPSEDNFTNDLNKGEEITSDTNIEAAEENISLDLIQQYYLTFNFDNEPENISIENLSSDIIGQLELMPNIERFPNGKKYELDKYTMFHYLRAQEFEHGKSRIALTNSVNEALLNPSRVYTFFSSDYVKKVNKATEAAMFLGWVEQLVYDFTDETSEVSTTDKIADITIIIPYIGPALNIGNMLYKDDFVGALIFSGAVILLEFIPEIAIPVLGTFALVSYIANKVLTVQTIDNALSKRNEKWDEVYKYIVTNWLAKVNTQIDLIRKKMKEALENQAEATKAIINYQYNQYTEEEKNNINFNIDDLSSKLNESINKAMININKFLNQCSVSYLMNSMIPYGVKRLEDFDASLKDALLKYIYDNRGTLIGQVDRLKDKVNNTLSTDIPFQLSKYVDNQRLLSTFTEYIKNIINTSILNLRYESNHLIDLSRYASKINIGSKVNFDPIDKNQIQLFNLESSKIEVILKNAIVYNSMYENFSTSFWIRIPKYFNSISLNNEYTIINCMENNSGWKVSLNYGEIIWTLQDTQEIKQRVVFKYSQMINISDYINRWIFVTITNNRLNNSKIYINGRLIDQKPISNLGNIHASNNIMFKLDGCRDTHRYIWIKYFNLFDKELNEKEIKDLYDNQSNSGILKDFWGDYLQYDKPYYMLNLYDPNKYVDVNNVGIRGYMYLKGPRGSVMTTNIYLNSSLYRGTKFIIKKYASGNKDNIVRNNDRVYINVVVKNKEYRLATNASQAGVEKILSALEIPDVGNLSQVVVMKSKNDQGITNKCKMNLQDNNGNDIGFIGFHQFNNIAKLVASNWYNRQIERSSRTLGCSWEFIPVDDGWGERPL

[16] = target: Lethal factor (Bacillus anthracis) (UniProt P15917); test: Bacillus anthracis lethal factor inhibition, microsphere flow cytometry protease assay, validation at 10 µM (AID 588461); details: multiplex microsphere protease cleavage assay, stronger effect = higher value
Chain of Lethal factor (Bacillus anthracis) (P15917 whole entry, looked up): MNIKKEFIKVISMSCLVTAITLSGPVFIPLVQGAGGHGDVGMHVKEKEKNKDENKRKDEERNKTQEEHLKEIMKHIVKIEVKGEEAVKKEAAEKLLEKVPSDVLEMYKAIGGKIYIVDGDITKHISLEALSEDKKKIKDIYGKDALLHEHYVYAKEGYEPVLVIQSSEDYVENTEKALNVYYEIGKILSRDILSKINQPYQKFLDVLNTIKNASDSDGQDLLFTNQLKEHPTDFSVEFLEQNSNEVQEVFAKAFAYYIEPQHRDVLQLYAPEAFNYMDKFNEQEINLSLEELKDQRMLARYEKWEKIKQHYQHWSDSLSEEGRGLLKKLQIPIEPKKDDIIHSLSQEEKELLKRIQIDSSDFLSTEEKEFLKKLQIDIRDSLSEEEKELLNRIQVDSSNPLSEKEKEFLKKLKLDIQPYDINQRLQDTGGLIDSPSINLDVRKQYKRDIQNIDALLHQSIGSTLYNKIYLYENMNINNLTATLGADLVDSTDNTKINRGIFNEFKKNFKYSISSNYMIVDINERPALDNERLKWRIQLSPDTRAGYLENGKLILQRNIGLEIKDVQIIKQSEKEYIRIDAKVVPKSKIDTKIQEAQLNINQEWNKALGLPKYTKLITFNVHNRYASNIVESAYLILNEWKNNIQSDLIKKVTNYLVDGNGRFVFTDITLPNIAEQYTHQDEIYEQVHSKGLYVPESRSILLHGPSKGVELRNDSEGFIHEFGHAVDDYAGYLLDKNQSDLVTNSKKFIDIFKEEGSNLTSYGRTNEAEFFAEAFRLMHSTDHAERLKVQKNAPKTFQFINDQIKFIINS

[17] = Nile Red efflux blockade in pump-expressing yeast – validation compound set, multiplex, phenotypic, pilot screen (AID 588506;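 active means efflux inhibition above 0.42, the validation set average plus 4 SD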;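 further: Nile Red retained in cells so higher fluorescence means more efflux inhibition; 0 = negative control wells and 1 = enniatin B 25 µM full block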); details: S. cerevisiae pump-expressing triplex, Nile Red efflux flow cytometry; at 10 µM; stronger effect = higher value
[18] = target: ATP-binding cassette sub-family B member 6 (Homo sapiens) (UniProt Q9NP58); test: blockers of ABCB6-driven porphyrin uptake – K562-ABCB6 cells, flow cytometry, validation set, pilot screen (AID 588550;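 active means inhibition above the screen-wide mean plus 3 SD, about 51%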;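 further: 0% = DMSO wells and 100% = benzethonium chloride 70 µM positive control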); details: K562-ABCB6 porphyrin accumulation, 1 h, at 10 µM, stronger effect = higher value
Chain of ATP-binding cassette sub-family B member 6 (Homo sapiens) (Q9NP58 whole entry, looked up): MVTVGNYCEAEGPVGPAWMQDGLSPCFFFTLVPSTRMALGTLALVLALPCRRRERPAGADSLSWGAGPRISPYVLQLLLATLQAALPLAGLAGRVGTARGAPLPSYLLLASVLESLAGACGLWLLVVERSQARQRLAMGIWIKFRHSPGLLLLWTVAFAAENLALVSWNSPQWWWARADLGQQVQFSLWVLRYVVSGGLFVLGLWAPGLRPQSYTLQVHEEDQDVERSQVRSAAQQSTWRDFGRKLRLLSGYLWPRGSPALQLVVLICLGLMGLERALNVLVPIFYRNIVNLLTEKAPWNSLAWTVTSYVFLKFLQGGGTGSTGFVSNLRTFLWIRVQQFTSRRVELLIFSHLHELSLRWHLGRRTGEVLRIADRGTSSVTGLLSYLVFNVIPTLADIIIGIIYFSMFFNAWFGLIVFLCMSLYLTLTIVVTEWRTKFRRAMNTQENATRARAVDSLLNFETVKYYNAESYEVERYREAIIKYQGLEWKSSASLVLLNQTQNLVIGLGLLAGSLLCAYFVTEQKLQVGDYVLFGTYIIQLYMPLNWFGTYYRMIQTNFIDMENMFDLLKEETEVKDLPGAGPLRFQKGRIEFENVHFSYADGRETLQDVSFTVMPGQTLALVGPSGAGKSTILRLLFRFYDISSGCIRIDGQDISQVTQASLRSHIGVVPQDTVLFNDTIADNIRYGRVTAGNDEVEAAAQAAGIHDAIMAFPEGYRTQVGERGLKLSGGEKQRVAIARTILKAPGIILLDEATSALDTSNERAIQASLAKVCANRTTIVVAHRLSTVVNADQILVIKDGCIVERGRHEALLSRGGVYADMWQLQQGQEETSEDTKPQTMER

[19] = AML differentiation inducers, ER-HoxA9 marrow cells – cell-based, GFP/MAC1 double positive, flow cytometry, validation set, primary screen (AID 588685;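 active means differentiation response of at least 50%, scaled between solvent and reference control, from cells with both markers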;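 further: compound exposure lasts four days before antibody staining and flow analysis; 0% = DMSO wells and 100% = 5 µM fulvestrant positive control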); details: stronger effect = higher value

Row | SMILES | percent of DMSO control GFP [1] | GFP response vs DMSO [2] | percent response of DMSO control [3] | GFP response vs DMSO [4] | GFP response, % of DMSO [5] | double positive events [6] [%] | vesicle binding response [6] | inhibition [7] | superoxide response (% of plate) [8] | aptamer binding inhibition [9] | response [10] | inhibition [11] | response [12] | binding (% of control) [13] | inhibition [14] | inhibition [15] | inhibition [16] | efflux inhibition (fraction of control) [17] | inhibition [18] | differentiation response [19]
1 | c1ccc2c3c([nH]c2c1)CNCC3 | 100% (inactive) | 104% (inactive) | 106% (inactive) | 111% (inactive) | 105% (inactive) | 55.3 | 82.8% (inactive) | -19.9% (inactive) | 113% (inactive) | -5% (inactive) | -12.8% (inactive) | -0.49% (inactive) | 0.12% (inactive) | 181% (inactive) | -9.7% (inactive) | 0.1% (inactive) | -60.3% (inactive) | 0.395 (inactive) | -82% (inactive) | -0.18% (inactive)
2 | O=C1CCCC2=C1C(c1cccnc1)Nc1ccccc1N2 (stereo not given) | 105% (inactive) | 95.1% (inactive) | 121% (inactive) | 89.4% (inactive) | 107% (inactive) | 64.4 | 211% (inactive) | -5.64% (inactive) | 98% (inactive) | -2% (inactive) | -5.46% (inactive) | -4.18% (inactive) | -6.46% (inactive) | 99.8% (inactive) | 0.4% (inactive) | -2.1% (inactive) | -4% (inactive) | -0.07 (inactive) | -9% (inactive) | -4.64% (inactive)
3 | Clc1ccc(COC(Cn2ccnc2)c2ccc(Cl)cc2Cl)cc1 (stereo not given) | 104% (inactive) | 111% (inactive) | 107% (inactive) | 120% (inactive) | 103% (inactive) | 62.7 | 183% (inactive) | -1.09% (inactive) | 121% (inactive) | 3% (inactive) | 3.99% (inactive) | 16.5% (inactive) | 2.69% (inactive) | 105% (inactive) | -1.3% (inactive) | -0.4% (inactive) | -7% (inactive) | -0.28 (inactive) | -31% (inactive) | 1.28% (inactive)
4 | C[C@]12CC[C@@H](O)C[C@@H]1CC[C@@H]1[C@@H]2CC[C@]2(C)C(=O)CC[C@@H]12 | 100% (inactive) | 99.7% (inactive) | 84.1% (inactive) | 147% (inactive) | 101% (inactive) | 62.8 | 118% (inactive) | -2.43% (inactive) | 75.3% (inactive) | 3% (inactive) | 20.4% (inactive) | -0.33% (inactive) | -2.85% (inactive) | 99% (inactive) | 2% (inactive) | -0.3% (inactive) | -2.4% (inactive) | -0.07 (inactive) | 0% (inactive) | -4.57% (inactive)
5 | COP(=O)(OC)C(O)C(Cl)(Cl)Cl (stereo not given) | 103% (inactive) | 98.3% (inactive) | 102% (inactive) | 99.9% (inactive) | 102% (inactive) | 62.8 | 230% (inactive) | 9.92% (inactive) | 94.8% (inactive) | 3% (inactive) | -7.88% (inactive) | -9.07% (inactive) | 0.81% (inactive) | 97.9% (inactive) | -1% (inactive) | -0.6% (inactive) | -2.9% (inactive) | -0.17 (inactive) | -2% (inactive) | 12.9% (inactive)
6 | C[N+]1(C)[C@@H]2CC[C@H]1CC(OC(=O)C(CO)c1ccccc1)C2 (stereo not given in full) | 105% (inactive) | 96.3% (inactive) | 105% (inactive) | 113% (inactive) | 110% (inactive) | 64.9 | 7000% (inactive) | -14.1% (inactive) | 91% (inactive) | 1% (inactive) | -8.13% (inactive) | -5.05% (inactive) | 0.35% (inactive) | 98% (inactive) | 3.3% (inactive) | -0.2% (inactive) | -4.9% (inactive) | -0.1 (inactive) | 7% (inactive) | -15.2% (inactive)
7 | COc1ccccc1CN1CCCCC1c1cccnc1 (stereo not given) | 104% (inactive) | 99.3% (inactive) | 106% (inactive) | 97.3% (inactive) | 107% (inactive) | 65.8 | 217% (inactive) | 4.73% (inactive) | 98.9% (inactive) | 6% (inactive) | -6.83% (inactive) | 1.86% (inactive) | -0.89% (inactive) | 97.1% (inactive) | 1.4% (inactive) | -0.8% (inactive) | 4% (inactive) | -0.17 (inactive) | 6% (inactive) | 7.09% (inactive)
8 | CN1C[C@H](CNC(=O)OCc2ccccc2)C[C@@H]2c3cccc4c3c(cn4C)C[C@H]21 | 103% (inactive) | 101% (inactive) | 99% (inactive) | 104% (inactive) | 108% (inactive) | 63.3 | 365% (inactive) | -34.3% (inactive) | 125% (inactive) | -1% (inactive) | 13.7% (inactive) | -6.87% (inactive) | -0.08% (inactive) | 110% (inactive) | -0.5% (inactive) | 1.5% (inactive) | -7.6% (inactive) | 0.04 (inactive) | -29% (inactive) | -6.96% (inactive)
